# Results published in PubChem BioAssay (NCATS).
# Results filed as inconclusive are left out. Active and inactive are the calls of the source. Calls come from the whole dose curve; as a rule, active = well fitted cell-killing curve with a large enough effect; inconclusive = small, poorly fitted or top-dose-only effect, or effect the other way; inactive = no such curve, though single readings can be large or run the other way.
# Assay: Viability qHTS for spleen associated tyrosine kinase inhibitor (SYKi) drug resistant MV4-11 cells (AID 1963824); note: nearly all actives have a fitted effect of over 35% in size
# Details: SYKi-resistant MV4-11 viability, CellTiter-Glo, 72 h; series mostly up to 45 µM
# Summary of the method: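 SYK inhibitor-resistant MV4-11 AML cells, 500 per well, added to predispensed compounds and incubated 72 hr at 37 C, 5% CO2. Viability measured by CellTiter-Glo luminescence after 10 min at room temperature.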
# Potency is the fitted concentration of half-maximal effect.
Structure (SMILES),Potency,"viability, % of control"
Nc1ccc(-c2cnc(N)c(-c3ccc(Cl)cc3)c2)cn1,8.2 µM (active),–
C[C@@H]1O[C@@H](O[C@H]2[C@H](OC(=O)[C@]34CCC(C)(C)C[C@H]3C3=CCC5[C@@]6(C)C[C@H](O)[C@H](O[C@@H]7O[C@H](CO)[C@@H](O[C@@H]8O[C@H](CO)[C@@H](O)[C@H](O)[C@H]8O)[C@H](O)[C@H]7O)[C@@](C)(CO)C6[C@H](O)C[C@@]5(C)[C@]3(C)C[C@H]4O)OC[C@H](O)[C@@H]2O)[C@H](O)[C@H](O)[C@H]1O[C@@H]1OC[C@@H](O)[C@H](O[C@@H]2OC[C@](O)(CO)[C@H]2O)[C@H]1O (stereo not given in full),–,108% [at 9.25 µM] (inactive)
CCC(C)C(=O)OC1CC(O)C23C4OCC5(C(O)CC2C1(C)C(O)O4)C3C(=O)C(O)C1(C)C(O)(c2ccoc2)CC2OC251 (stereo not given),0.432 µM (active),–
COc1ccc([C@@]2(O)c3c(ccc(CC=C(C)C)c3O)NC(=O)[C@@H]2OC)cc1,14.3 µM (active),–
CC1=C[C@@H]2[C@H]3[C@@H]4O[C@@](C)(CC[C@H]4O)[C@H]3CC(=O)[C@]23C(=O)N[C@@H](CC(C)C)[C@@H]3[C@@H]1C,8.05 µM (active),–
C[C@@H]1CC[C@]2(C(=O)O[C@@H]3O[C@H](CO)[C@@H](O)[C@H](O)[C@H]3O)CC[C@]3(C)C(=CCC4[C@@]5(C)C[C@@H](O)[C@H](O)[C@@](C)(C(=O)O[C@H]6[C@H](O)C[C@@]7(C)C(CC[C@]8(C)C7CC=C7[C@H]9[C@](C(=O)O[C@@H]%10O[C@H](CO)[C@@H](O)[C@H](O)[C@H]%10O)(CC[C@@H](C)[C@@]9(C)O)CC[C@]78C)[C@@]6(CO)C(=O)O)C5CC[C@]43C)[C@@H]2[C@]1(C)O (stereo not given in full),–,103% [at 9.25 µM] (inactive)
Cn1c(CO)c(-c2ccccc2)c2cc([N+](=O)[O-])ccc21,23.1 µM (active),–
C=C1CC2C3(C)C(O)CC(=O)C(C)(C)C3C(O)C(OC(C)=O)C2(C)C2C(=O)OC(C)(C(=O)OC)C(=O)C12C (stereo not given),6.32 µM (active),–
Nc1ncnc2n[nH]c(Nc3ccc(F)cc3)c12,6.51 µM (active),–
COc1c2c(c(C)c3c1C(=O)OC3)OC1(C)CC(O)C(C(C)(C)O)C(C)(CCC(=O)O)C1C2 (stereo not given),3.17 µM (active),–
